These results are taken from PubChem BioAssay (NCATS).

Where “and” joins values, the source holds several entries; their conditions need not be identical. Equal values may be shown once. Unmarked numbers belong to inactive results. Results filed as inconclusive are left out. Calls of active or inactive are those of the source. Unless noted, the call rests on the fitted dose curve; in most records, active means well fitted curve in the direction sought with a large enough effect; inconclusive means small, poorly fitted or top-dose-only effect, or another doubt; inactive means no such curve, though single readings can be large; an effect the other way counts as inactive or inconclusive.

For one test, the system named is JEG-3. Briefly: Primary qHTS to identify gynecologic anti-cancer compounds using libraries of approved drugs and bioactive compounds (AID 1345084). Further: nearly all actives have a fitted effect of over 55% in size. Further: potency means the concentration at half of the fitted maximal effect. Particulars: Gynecologic cancer cell panel viability, ATPlite luminescence, 48 h; series mostly up to 57.5 µM. The method, boiled down:
(§1)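 ATP-based viability (ATPlite), 1,000 cells/well, 16 h pre-incubation, 48 h compound at 37 C, 5% CO2, 15 min RT before read.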

The subject of the next test is OV90. The test is described as above. Particulars: Gynecologic cancer cell panel viability, ATPlite luminescence, 48 h; series mostly up to 57.5 µM. The method, boiled down:
as §1
A general note: In ATP-based viability assays light output follows the ATP content of the culture.

In a further test the test system is PA-1. The test is described as above. Particulars: Gynecologic cancer cell panel viability, ATPlite luminescence, 48 h; series mostly up to 57.5 µM. The method, boiled down: as §1
The test system of another test is SKOV3. Described as above. Particulars: Gynecologic cancer cell panel viability, ATPlite luminescence, 48 h; series mostly up to 57.5 µM. The method, boiled down:
as §1

A further test has as its system Tov-21-G. The test is described as above. Particulars: Gynecologic cancer cell panel viability, ATPlite luminescence, 48 h; series mostly up to 57.5 µM. The method, boiled down: as §1
A further test relates to Tov112D. The test is described as above. Particulars: Gynecologic cancer cell panel viability, ATPlite luminescence, 48 h; series mostly up to 57.5 µM. The method, boiled down:
as §1

Test [1] is described as follows: Drug repurposing screens with cells derived from glioblastoma tumor samples (AID 1345199). Further: nearly all actives have a fitted effect of over 40% in size. Further: potency means the concentration at half of the fitted maximal effect. On activity, negative = cell killing: on the % scale 0 is the no-effect control and ±100 the full control effect. Particulars: GBM patient neurospheres viability, ATP luminescence, 48 h. The method, boiled down:
(§2)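 Primary testing used CD133+ neurospheres from four GBM patients, seven concentrations, 48 h exposure and ATP-based viability; confirmation added three slower-growing patient lines.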

For the next test, the system named is astro. The description is as above. Particulars: viability, ATP luminescence, 48 h; series mostly up to 45.9 µM. The method, boiled down: as §2
In test [2] the target is Nuclear receptor subfamily 1 group I member 2 (Rattus norvegicus) (UniProt Q9R1A7). Put plainly: qHTS assay for small molecule activators of the rat pregnane X receptor (rPXR) signaling pathway (AID 651751; call rule not given here; further: 0% is about no effect). Particulars: rPXR reporter cells, luciferase (One-Glo), 24 h. A general note: In qHTS, concentration-response curves come from the screen itself.
Test [3] is described as follows: qHTS assay for small molecule activators of the human pregnane X receptor (PXR) signaling pathway (AID 720659; call rule not given here; further: 0% is about no effect).
Test [4] in a line: qHTS assay to identify inhibitors of the type 1 interferon - major histocompatibility complex class I in skeletal muscle: Counter screen cell viability and HiBit confirmation (AID 1347412). Further: on the % scale 0 is the no-effect control and ±100 the full control effect; nearly all actives have a fitted effect of over 60% in size. Particulars: iHSKM muscle cells + IFN-b, HiBiT or CellTiter-Glo, 24 h; Potency: HiBiT unless noted; Viability, at 45.9 µM (top of the series). The method, boiled down: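 Duplicate plates, pinned identically: one read for HiBiT-tagged endogenous HLA-B luminescence, the other for ATP-content viability via CellTiter Glo. Cells were genome-engineered human myoblasts given 4 ng/ml IFN-b; compounds 12-pt, 1:3 from 46 uM final; 24 hr exposure.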

[5] abbreviates: at 45.9 µM (top of the series), tumour line B.
The mark [6] stands for this setting: at 45.9 µM (top of the series), tumour line D.
Setting [7] is: at 46 µM (top of the series), tumour line A.
Where [8] appears, read: at 46.1 µM (top of the series), tumour line C.
Setting [9] is: at 20 µM (top of the series), tumour line C.

Chain of Nuclear receptor subfamily 1 group I member 2 (Rattus norvegicus) (Q9R1A7 whole entry, looked up): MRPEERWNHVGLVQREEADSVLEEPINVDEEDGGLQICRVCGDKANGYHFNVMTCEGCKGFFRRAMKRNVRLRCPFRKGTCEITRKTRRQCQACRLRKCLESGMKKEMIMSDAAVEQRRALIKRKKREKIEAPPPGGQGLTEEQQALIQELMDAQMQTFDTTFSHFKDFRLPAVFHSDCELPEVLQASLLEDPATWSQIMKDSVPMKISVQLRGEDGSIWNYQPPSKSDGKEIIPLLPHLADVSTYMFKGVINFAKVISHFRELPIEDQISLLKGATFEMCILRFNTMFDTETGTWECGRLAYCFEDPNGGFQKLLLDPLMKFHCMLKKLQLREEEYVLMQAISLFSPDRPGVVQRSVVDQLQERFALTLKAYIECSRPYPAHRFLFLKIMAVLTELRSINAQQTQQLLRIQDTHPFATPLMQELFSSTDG

Turning to `CC(O)(P(=O)(O)O)P(=O)(O)O`, the Potency result in the test with JEG-3, with OV90, in the test on PA-1, in the test with SKOV3, in the test on Tov-21-G and with Tov112D was “inactive” in each case. Also, the Potency result in the test on astro was “inactive”. For the same compound, the activity, negative = cell killing in [1] (setting [5]) is -12.4%; in test [1] (setting [6]), 0.0097%; in test [1] (setting [7]), -26.7%; in [1] (setting [8]), -3.69%. Besides, the max response in test [2] is -3.46%. Besides, the outcome in [3] was inactive.
As for `CCCCC(=O)O[C@]1(C(=O)CO)CC[C@H]2[C@@H]3CCC4=CC(=O)CC[C@]4(C)[C@H]3[C@@H](O)C[C@@]21C`, the Potency result with JEG-3, with OV90, with PA-1, in the test on SKOV3, in the test on Tov-21-G and in the test on Tov112D was “inactive” each time. Besides, the Potency result (in the test with astro; in test [4]) was “inactive” each time. The activity, negative = cell killing in test [1] (setting [5]) was -13.9%; in [1] (setting [6]), -13.5%; in [1] (setting [7]), -14.6%; in test [1] (setting [8]), -22.7%.
For `Cc1ncc(CSSCc2cnc(C)c(O)c2CO)c(CO)c1O`, the Potency entry with JEG-3, with OV90, in the test on PA-1, with SKOV3, in the test on Tov-21-G and in the test with Tov112D was “inactive” each time. Further, in the test with astro, the Potency entry was “inactive”. Also, the activity, negative = cell killing is -0.0133% in [1] (setting [5]), -10.6% in [1] (setting [6]) and 3.55% in test [1] (setting [8]).
In the case of `CCCSS/C(CCO)=C(\C)N(C=O)Cc1cnc(C)nc1N`, the Potency entry in the test on JEG-3, with OV90, in the test on PA-1, in the test with SKOV3, with Tov-21-G and in the test on Tov112D was “inactive” in each case. The activity, negative = cell killing in test [1] (setting [8]) is -24.8%. The Potency in the test with astro was 22.4 µM (active).
Take `CC(=O)OCC(=O)[C@@]12OC(C)(C)O[C@@H]1C[C@H]1[C@@H]3C[C@H](F)C4=CC(=O)C=C[C@]4(C)[C@@]3(F)[C@@H](O)C[C@@]12C`: the Potency result with JEG-3, with OV90, in the test on PA-1, in the test on SKOV3, in the test with Tov-21-G and in the test with Tov112D was “inactive” each time. In addition, the Potency entry in test [4] is “inactive”. Further, the activity, negative = cell killing is -14.9% in [1] (setting [9]); -15.5% in [1] (at 21.2 µM (top of the series), tumour line B); -1.98% in [1] (at 21.3 µM (top of the series), tumour line A).
In the case of `CCCCCCc1ccc(O)cc1O`, the Potency entry in the test with JEG-3, in the test with OV90, in the test with PA-1, in the test with SKOV3, in the test on Tov-21-G and in the test with Tov112D was “inactive” in each case. The activity, negative = cell killing in test [1] (setting [5]) was -28.1%; in test [1] (setting [8]), -19.2%. For the same compound, the Potency in test [1] (tumour line A) was 10 µM (active). Besides, the max response in test [2] is -4.98% and -0.286%. Besides, the compound was classed as inactive in test [3].
As for `O=C(CCN1CCC(c2ccccc2)C1)c1ccc2c(c1)OCCO2` (stereo not drawn), the Potency entry in the test with JEG-3, in the test with OV90, in the test with PA-1, in the test on Tov-21-G and in the test with Tov112D was “inactive” each time.
As to `OC[C@H]1O[C@@H](n2cnc3c(=S)nc[nH]c32)[C@H](O)[C@@H]1O`, the Potency is 2.51 µM (active) in the test on JEG-3; 8.91 µM (active) with OV90; 5.01 µM (active) in the test on PA-1; 0.891 µM (active) in the test with Tov-21-G; 1.41 µM (active) in [1] (tumour line A). Also, the Potency result in the test with SKOV3 and in the test with astro was “inactive” throughout. Also, the activity, negative = cell killing in test [1] (setting [5]) was -25.4%.
Regarding `COc1cc2c(cc1OC)C(C(C(=O)N(CCc1ccc(OC)c(OC)c1OC)CCc1ccc(OC)c(OC)c1OC)c1ccccc1)=NCC2` (stereo not drawn), the Potency entry with JEG-3, in the test with OV90, in the test with PA-1, in the test on SKOV3, with Tov-21-G and with Tov112D was “inactive” each time. Besides, in the test on astro, the Potency entry was “inactive”.
For `CCCCOc1ccc(OCCCN2CCOCC2)cc1`, the Potency result in the test with JEG-3, in the test on OV90, in the test on PA-1, with SKOV3, in the test with Tov-21-G and with Tov112D was “inactive” throughout. For the same compound, the Potency entry in the test with astro is “inactive”. Besides, the activity, negative = cell killing in test [1] (setting [9]) was -6.83%. Moreover, the Potency in [1] (tumour line A) was 4.47 µM (active).
On to `O=c1[nH]c(=O)n([C@H]2C[C@H](O)[C@@H](CO)O2)cc1C(F)(F)F`, for which the Potency result in the test on JEG-3, in the test on OV90, in the test on SKOV3, in the test on Tov-21-G and with astro was “inactive” in each case. Moreover, the Potency was 8.91 µM (active) with PA-1 and 11.2 µM (active) in the test with Tov112D. Also, the values for the activity, negative = cell killing in test [1] (setting [6]) and in test [1] (setting [8]) were -28.4% and -13.3%, respectively.
For `O=S1(=O)c2cccc3cccc(c23)N1CCCN1CCN(c2ccc(F)cc2)CC1`, the Potency result with JEG-3, in the test on OV90, in the test on PA-1, in the test with SKOV3, in the test with Tov-21-G and with Tov112D was “inactive” throughout. For the same compound, the Potency result with astro is “inactive”. Besides, the activity, negative = cell killing in [1] (setting [5]) was -28.9%. In addition, the Potency in test [1] (tumour line A) was 12.6 µM (active).
`c1ccc(-c2ccc(C(c3ccccc3)n3ccnc3)cc2)cc1` (stereo not drawn): the Potency result in the test with JEG-3, in the test with OV90, in the test with PA-1, in the test with Tov-21-G and with Tov112D was “inactive” in each case. Further, in [1] (setting [5]), the activity, negative = cell killing is -29.4%. Also, the figures for the Potency in test [1] (tumour line A) and in test [1] (tumour line D) were 3.55 µM (active) and 11.2 µM (active), respectively.
In the case of `CC1(C)OC[C@@H](COC(=O)CCc2ccc(OC[C@@H](O)CNCCNC(=O)N3CCOCC3)cc2)O1`, the Potency entry in the test on JEG-3, in the test with OV90, with PA-1, with SKOV3, in the test with Tov-21-G and with Tov112D was “inactive” throughout. The Potency entry with astro was “inactive”. Besides, the activity, negative = cell killing in test [1] (setting [5]) was -1.97% and -1.33%; in test [1] (setting [6]), -8.36% and -5.13%; in [1] (setting [8]), 1.06% and -5.37%.
On to `CC(=O)O[C@]1(C(C)=O)CC[C@H]2[C@@H]3C[C@H](C)C4=CC(=O)CC[C@]4(C)[C@H]3CC[C@@]21C`, for which the Potency entry with JEG-3, in the test on OV90, with PA-1, in the test on SKOV3, with Tov-21-G and in the test on Tov112D was “inactive” throughout. Further, the Potency result in the test with astro is “inactive”. In addition, the activity, negative = cell killing in test [1] (setting [8]) is -19.7%. Besides, the Potency in [1] (tumour line A) is 17.8 µM (active).
Regarding `CC(C)(CO)[C@@H](O)C(=O)NCCCO`, the Potency entry in the test with JEG-3, with OV90, in the test on PA-1, with SKOV3, in the test with Tov-21-G and in the test with Tov112D was “inactive” in each case. Also, the Potency result with astro was “inactive”. Moreover, the activity, negative = cell killing in test [1] (setting [5]) is -12%; in test [1] (setting [6]), -24.7%; in [1] (setting [8]) it was -3.06%.
